According to the supplement of paper PMC10849652:
Targets with a hit are over-represented here; the source holds about 8,800 in all. About 0.5% of all pairs of compound and target were hits. A number with no mark means an inactive call.

What was measured:
Experiment in all cases: log2 fold change, soluble protein after heating vs DMSO (PISA); higher = thermal stabilisation; K562 lysate, 10 uM; active = over 0.2 and 3.5 SD of the protein, either way, in both replicates (recomputed)
nilotinib = compound: Cc1cn(-c2cc(NC(=O)c3ccc(C)c(Nc4nccc(-c5cccnc5)n4)c3)cc(C(F)(F)F)c2)cn1 [nilotinib]
How it was run: (§1)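 K562 pellets were dounce-homogenised in PBS pH 7.4 containing 1 mM MgCl2, and the crude extract, at 1 mg/mL protein, was exposed to 10 μM compound for 30 min. Aliquots were heated for 3 min across 48°C-58°C, pooled, brought to 0.5% NP-40 at 4°C and spun at 21,000xg for 90 min, with the supernatant taken as soluble protein. TMTpro 16plex LC-MS/MS with equalised channel sums quantified that protein. Values are log-two fold changes in thermal stability relative to solvent controls, taken from duplicates.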

[1] = compound: Cc1nc(Nc2n[nH]c3c2CN(C(=O)N[C@H](CN(C)C)c2ccccc2)C3(C)C)c2sccc2n1
How it was run: as §1

dasatinib = compound: Cc1nc(Nc2ncc(C(=O)Nc3c(C)cccc3Cl)s2)cc(N2CCN(CCO)CC2)n1 [dasatinib]
How it was run: as §1

[2] = compound: Cc1ncc(-c2ccnc(Nc3ccc(S(C)(=O)=O)cc3)n2)n1C(C)C
How it was run: as §1

[3] = compound: Cn1cc(-c2ccc3c(c2)CCN3C(=O)Cc2cccc(C(F)(F)F)c2)c2c(N)ncnc21
How it was run: as §1

quisinostat = compound: Cn1cc(CNCC2CCN(c3ncc(C(=O)NO)cn3)CC2)c2ccccc21 [quisinostat]
How it was run: as §1

tipifarnib = compound: Cn1cncc1[C@@](N)(c1ccc(Cl)cc1)c1ccc2c(c1)c(-c1cccc(Cl)c1)cc(=O)n2C [tipifarnib]
How it was run: as §1

[4] = compound: NC(=O)Nc1cc(-c2cccc(F)c2)sc1C(=O)N[C@H]1CCCNC1
How it was run: as §1

[5] = compound: NC(=O)c1cnc(N[C@@H]2CCCC[C@@H]2N)nc1Nc1cccc(-n2nccn2)c1
How it was run: as §1

[6] = compound: NC1(c2ccc(-c3nc4ccn5c(=O)[nH]nc5c4cc3-c3ccccc3)cc2)CCC1
How it was run: as §1

[7] = compound: NCC(=O)Nc1ccc(-n2nc(C(F)(F)F)cc2-c2ccc3c(ccc4ccccc43)c2)cc1
How it was run: as §1

vorinostat = compound: O=C(CCCCCCC(=O)Nc1ccccc1)NO [vorinostat]
How it was run: as §1

silmitasertib = compound: O=C(O)c1ccc2c(c1)nc(Nc1cccc(Cl)c1)c1ccncc12 [silmitasertib]
How it was run: as §1

[8] = compound: O=C1NC(=O)C(c2cnc3ccccn23)=C1c1cn2c3c(cc(F)cc13)CN(C(=O)N1CCCCC1)CC2
How it was run: as §1

entospletinib = compound: c1cn2cc(-c3ccc4cn[nH]c4c3)nc(Nc3ccc(N4CCOCC4)cc3)c2n1 [entospletinib]
How it was run: as §1

Chain of UniProt Q147X3 (Q147X3 whole entry, looked up): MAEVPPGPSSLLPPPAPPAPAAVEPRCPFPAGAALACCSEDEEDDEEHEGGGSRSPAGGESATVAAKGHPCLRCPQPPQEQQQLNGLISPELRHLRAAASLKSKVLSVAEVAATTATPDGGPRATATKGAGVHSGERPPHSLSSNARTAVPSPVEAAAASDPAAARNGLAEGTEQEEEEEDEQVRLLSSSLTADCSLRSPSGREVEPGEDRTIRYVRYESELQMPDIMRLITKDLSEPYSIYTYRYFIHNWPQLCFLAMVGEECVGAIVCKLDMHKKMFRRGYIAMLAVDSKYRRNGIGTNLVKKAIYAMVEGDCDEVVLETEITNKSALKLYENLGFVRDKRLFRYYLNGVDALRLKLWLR
Chain of UniProt Q9BRA0 (Q9BRA0 whole entry, looked up): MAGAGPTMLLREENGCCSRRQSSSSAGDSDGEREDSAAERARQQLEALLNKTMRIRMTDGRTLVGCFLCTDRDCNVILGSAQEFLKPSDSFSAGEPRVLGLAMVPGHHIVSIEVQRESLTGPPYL
Chain of UniProt O95644 (O95644 whole entry, looked up): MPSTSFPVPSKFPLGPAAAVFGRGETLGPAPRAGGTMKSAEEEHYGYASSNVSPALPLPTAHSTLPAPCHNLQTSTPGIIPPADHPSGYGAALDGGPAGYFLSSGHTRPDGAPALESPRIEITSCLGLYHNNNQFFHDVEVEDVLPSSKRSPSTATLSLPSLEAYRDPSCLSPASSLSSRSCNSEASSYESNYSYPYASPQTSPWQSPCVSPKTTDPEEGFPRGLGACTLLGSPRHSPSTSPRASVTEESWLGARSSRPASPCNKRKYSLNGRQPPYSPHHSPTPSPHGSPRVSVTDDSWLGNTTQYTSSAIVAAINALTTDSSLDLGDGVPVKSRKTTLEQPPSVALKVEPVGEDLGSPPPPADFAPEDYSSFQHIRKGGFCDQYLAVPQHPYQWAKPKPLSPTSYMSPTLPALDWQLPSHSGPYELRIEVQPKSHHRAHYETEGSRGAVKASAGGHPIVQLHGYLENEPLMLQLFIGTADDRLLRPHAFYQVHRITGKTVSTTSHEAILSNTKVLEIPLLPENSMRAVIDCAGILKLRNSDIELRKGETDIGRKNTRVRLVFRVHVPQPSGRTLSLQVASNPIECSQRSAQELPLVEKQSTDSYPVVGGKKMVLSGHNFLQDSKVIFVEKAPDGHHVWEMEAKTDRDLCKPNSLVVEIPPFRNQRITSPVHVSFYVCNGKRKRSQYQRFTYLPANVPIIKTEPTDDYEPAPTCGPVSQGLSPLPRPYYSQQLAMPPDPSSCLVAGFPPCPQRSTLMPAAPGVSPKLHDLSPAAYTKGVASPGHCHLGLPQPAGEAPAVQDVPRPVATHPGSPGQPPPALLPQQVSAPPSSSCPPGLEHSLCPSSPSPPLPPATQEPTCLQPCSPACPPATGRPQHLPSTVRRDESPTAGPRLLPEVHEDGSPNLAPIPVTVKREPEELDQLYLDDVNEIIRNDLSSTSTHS
Chain of UniProt Q8IVI9 (Q8IVI9 whole entry, looked up): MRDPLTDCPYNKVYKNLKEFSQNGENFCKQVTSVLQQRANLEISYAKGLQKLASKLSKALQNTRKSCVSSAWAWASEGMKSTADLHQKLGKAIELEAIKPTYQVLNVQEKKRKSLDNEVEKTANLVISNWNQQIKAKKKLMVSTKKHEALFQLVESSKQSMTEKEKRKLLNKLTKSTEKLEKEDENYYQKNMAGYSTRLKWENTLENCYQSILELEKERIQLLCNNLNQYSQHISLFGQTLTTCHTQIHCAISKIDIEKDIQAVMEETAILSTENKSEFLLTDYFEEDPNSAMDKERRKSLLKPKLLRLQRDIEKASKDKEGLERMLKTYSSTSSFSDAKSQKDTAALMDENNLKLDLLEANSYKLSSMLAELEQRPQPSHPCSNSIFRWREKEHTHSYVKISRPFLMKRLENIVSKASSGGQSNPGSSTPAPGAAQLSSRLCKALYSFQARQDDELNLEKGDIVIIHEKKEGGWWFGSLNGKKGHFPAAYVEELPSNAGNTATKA
Chain of UniProt Q08J23 (Q08J23 whole entry, looked up): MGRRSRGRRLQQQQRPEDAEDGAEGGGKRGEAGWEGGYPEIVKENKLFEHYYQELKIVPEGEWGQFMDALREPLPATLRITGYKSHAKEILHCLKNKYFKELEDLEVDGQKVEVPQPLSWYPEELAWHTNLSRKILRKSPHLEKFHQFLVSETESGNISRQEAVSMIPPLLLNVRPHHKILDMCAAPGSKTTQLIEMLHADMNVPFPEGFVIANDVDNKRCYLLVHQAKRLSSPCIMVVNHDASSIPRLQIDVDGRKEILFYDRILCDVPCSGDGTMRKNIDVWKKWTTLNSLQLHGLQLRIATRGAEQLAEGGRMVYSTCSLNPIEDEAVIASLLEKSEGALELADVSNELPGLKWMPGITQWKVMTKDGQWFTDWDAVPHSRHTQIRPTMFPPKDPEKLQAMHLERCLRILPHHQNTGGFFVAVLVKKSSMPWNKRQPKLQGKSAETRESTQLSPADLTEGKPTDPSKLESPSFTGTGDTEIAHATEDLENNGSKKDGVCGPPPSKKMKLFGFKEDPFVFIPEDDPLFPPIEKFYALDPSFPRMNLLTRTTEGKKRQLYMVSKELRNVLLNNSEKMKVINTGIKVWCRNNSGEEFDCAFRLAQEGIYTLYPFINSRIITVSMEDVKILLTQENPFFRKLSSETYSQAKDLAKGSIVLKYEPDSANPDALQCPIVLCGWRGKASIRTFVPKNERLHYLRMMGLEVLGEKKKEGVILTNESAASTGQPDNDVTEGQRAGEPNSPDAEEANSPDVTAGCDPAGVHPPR
Chain of UniProt Q9Y530 (Q9Y530 whole entry, looked up): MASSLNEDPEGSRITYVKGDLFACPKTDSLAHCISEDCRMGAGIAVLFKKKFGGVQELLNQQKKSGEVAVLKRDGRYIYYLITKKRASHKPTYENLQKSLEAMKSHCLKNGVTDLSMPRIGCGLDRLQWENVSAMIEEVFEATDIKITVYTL
Chain of UniProt Q96KB5 (Q96KB5 whole entry, looked up): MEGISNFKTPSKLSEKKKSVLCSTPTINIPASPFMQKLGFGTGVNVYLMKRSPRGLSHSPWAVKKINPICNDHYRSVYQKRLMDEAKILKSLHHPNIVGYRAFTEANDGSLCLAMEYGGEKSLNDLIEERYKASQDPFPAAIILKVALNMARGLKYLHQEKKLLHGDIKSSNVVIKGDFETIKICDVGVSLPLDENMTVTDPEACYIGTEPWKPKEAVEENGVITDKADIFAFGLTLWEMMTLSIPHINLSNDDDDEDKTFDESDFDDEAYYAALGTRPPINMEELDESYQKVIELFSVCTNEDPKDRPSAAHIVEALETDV
Chain of UniProt O96013 (O96013 whole entry, looked up): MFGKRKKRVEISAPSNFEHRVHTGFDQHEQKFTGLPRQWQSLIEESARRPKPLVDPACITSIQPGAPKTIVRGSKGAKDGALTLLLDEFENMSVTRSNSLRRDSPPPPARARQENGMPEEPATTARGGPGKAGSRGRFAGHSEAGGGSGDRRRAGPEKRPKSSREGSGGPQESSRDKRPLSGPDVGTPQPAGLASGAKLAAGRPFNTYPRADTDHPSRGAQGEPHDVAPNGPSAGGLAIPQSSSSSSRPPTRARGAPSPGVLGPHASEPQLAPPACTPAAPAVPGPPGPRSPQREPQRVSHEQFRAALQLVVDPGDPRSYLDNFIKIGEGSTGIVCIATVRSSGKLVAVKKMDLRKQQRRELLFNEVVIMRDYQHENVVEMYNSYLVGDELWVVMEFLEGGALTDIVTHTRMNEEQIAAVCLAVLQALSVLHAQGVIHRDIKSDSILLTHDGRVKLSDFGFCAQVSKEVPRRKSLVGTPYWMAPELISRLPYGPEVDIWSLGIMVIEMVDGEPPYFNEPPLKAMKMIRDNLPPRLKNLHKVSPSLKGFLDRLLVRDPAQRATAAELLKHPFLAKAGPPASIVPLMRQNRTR
Chain of UniProt Q9Y314 (Q9Y314 whole entry, looked up): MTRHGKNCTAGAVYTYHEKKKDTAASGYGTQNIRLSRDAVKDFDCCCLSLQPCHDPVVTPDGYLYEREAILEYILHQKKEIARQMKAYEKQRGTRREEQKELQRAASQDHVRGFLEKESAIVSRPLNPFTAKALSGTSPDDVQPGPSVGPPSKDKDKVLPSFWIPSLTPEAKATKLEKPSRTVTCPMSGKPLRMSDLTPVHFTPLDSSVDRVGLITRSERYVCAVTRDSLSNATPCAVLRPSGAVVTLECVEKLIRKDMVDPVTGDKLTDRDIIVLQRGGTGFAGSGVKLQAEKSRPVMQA
Chain of UniProt Q9H4L5 (Q9H4L5 whole entry, looked up): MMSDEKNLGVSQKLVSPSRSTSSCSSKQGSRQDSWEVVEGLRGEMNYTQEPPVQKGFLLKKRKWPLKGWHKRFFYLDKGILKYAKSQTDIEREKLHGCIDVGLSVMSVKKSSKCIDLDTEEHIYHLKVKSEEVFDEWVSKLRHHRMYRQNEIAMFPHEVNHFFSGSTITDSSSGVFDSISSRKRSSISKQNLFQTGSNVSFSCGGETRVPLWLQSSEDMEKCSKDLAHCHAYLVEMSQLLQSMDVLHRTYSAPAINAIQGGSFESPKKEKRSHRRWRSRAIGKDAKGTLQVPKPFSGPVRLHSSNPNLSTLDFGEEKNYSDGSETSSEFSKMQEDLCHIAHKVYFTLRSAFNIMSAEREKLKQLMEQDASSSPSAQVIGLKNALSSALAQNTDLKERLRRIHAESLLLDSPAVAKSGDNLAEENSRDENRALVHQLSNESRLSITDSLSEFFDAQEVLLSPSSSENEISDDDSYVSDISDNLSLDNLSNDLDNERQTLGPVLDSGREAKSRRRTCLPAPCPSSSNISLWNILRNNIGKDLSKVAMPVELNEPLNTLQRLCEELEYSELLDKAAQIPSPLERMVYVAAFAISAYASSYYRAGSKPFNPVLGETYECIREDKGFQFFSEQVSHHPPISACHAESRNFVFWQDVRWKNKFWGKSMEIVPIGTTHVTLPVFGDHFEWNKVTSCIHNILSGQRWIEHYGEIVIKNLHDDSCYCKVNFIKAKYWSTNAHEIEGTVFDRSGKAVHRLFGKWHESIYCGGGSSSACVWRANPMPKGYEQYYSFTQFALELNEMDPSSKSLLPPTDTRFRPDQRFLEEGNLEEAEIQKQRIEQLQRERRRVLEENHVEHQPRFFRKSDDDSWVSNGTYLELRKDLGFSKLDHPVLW

Row | Target | log2 fold change (nilotinib) | log2 fold change [1] | log2 fold change (dasatinib) | log2 fold change [2] | log2 fold change [3] | log2 fold change (quisinostat) | log2 fold change (tipifarnib) | log2 fold change [4] | log2 fold change [5] | log2 fold change [6] | log2 fold change [7] | log2 fold change (vorinostat) | log2 fold change (silmitasertib) | log2 fold change [8] | log2 fold change (entospletinib)
1 | OAT (UniProt P04181) | 0.012 | -0.038 | -0.033 | 0.003 | -0.012 | -0.002 | 0.024 | -0.01 | 0.019 | -0.018 | 0.053 | 0.168 | -0.006 | 0.042 | 0.029
2 | NFATC1 (UniProt O95644) | -0.048 | -0.055 | 0.014 | 0.014 | 0.037 | -0.097 | 0.006 | 0.042 | -0.002 | -0.058 | 0.014 | -0.364 (active) | 0.07 | 0.033 | -0.047
3 | NUDT4 (UniProt Q9NZJ9) | 0.115 | -0.03 | 0.038 | -0.002 | 0.006 | 0.129 | 0.11 | 0.018 | -0.059 | 0.022 | -0.144 | -0.162 | 0.028 | 0.03 | -0.01
4 | NUDT4 isoform 2 (UniProt Q9NZJ9) | -0.004 | 0.012 | 0.13 | -0.002 | 0.038 | -0.012 | -0.044 | 0.016 | -0.042 | 0.043 | 0.057 | -0.336 (active) | -0.034 | 0.018 | -0.023
5 | NCK1 (UniProt P16333) | -0.071 | 0.015 | -0.005 | -0.037 | -0.015 | -0.053 | 0.018 | 0.029 | 0.001 | 0.008 | 0.048 | -0.281 (active) | 0.01 | -0.014 | 0.019
6 | PAGE2B (UniProt Q5JRK9) | 0.036 | -0.007 | 0.032 | 0.062 | -0.016 | 0.001 | 0.026 | 0.041 | -0.018 | 0.164 | 0.057 | 0.474 (active) | -0.001 | 0.02 | 0.017
7 | NBEAL2 (UniProt Q6ZNJ1) | 0.031 | -0.008 | -0.069 | 0.036 | 0.029 | -0.077 | -0.017 | 0.033 | 0.014 | 0.06 | -0.025 | -0.341 (active) | 0.047 | 0.02 | 0.026
8 | PAK4 (UniProt O96013) | -0.015 | 0.71 (active) | 0.141 | 0.264 | -0.081 | -0.269 | -0.016 | 0.9 (active) | 0.473 | 0.257 | -0.003 | -0.458 | -0.038 | 0.028 | 0.05
9 | NAT1 (UniProt P18440) | -0.005 | -0.017 | -0.058 | -0.04 | 0.097 | -0.1 | -0.006 | 0.017 | -0.018 | -0.037 | -0.049 | 0.144 | 0.275 (active) | 0.032 | -0.04
10 | PBK (UniProt Q96KB5) | -0.01 | 0.006 | -0.035 | 0.017 | 0.017 | -0.02 | 0.033 | 0.032 | 0.017 | 0.024 | -0.029 | -0.269 (active) | 0.013 | -0.021 | 0.035
11 | OSBPL3 isoform 2 (UniProt Q9H4L5) | 0.085 | -0.048 | -0.191 | -0.026 | 0.024 | -0.051 | -0.02 | 0.003 | 0.017 | -0.151 | -0.087 | -0.36 (active) | 0.402 (active) | 0.062 | 0.052
12 | NAA38 isoform 2 (UniProt Q9BRA0) | -0.024 | 0.059 | -0.014 | -0.007 | 0.001 | 0.03 | -0.03 | 0.027 | 0.016 | -0.019 | -0.015 | -0.088 | 0.009 | 0.04 | -0.035
13 | OARD1 (UniProt Q9Y530) | 0.015 | 0.016 | -0.031 | 0.005 | 0.071 | -0.004 | -0.014 | 0.036 | -0.009 | -0.006 | -0.021 | -0.456 (active) | 0.051 | 0.02 | 0.024
14 | MYO1D (UniProt O94832) | 0.002 | -0.01 | -0.036 | -0.006 | 0.016 | -0.031 | -0.004 | 0.05 | 0 | -0.042 | 0.046 | -0.418 (active) | 0.012 | -0.027 | -0.002
15 | NAA30 (UniProt Q147X3) | -0.036 | 0.019 | -0.042 | 0.059 | -0.005 | 0.032 | -0.097 | 0.001 | -0.018 | 0.041 | -0.019 | -0.235 (active) | 0.047 | 0.009 | -0.003
16 | NACC1 (UniProt Q96RE7) | -0.013 | 0.031 | -0.006 | -0.007 | 0.022 | -0.024 | -0.008 | -0.04 | 0.022 | 0.015 | -0.014 | -0.231 (active) | 0.024 | -0.004 | -0.036
17 | NSUN2 (UniProt Q08J23) | 0.013 | -0.004 | -0.023 | -0.005 | 0.022 | 0.007 | 0.027 | 0.024 | -0.009 | -0.011 | 0.004 | -0.42 (active) | 0.03 | -0.007 | 0.011
18 | NOSIP (UniProt Q9Y314) | 0.005 | 0.009 | -0.018 | 0.027 | -0.019 | -0.151 | -0.021 | 0.003 | -0.015 | 0.006 | -0.015 | -0.809 (active) | -0.047 | 0.002 | 0.013
19 | MVB12A (UniProt Q96EY5) | -0.025 | -0.05 | 0.006 | 0.008 | 0.04 | 0.033 | 0.032 | 0.022 | -0.009 | 0.036 | -0.002 | -0.812 (active) | -0.016 | 0.016 | 0.042
20 | OSGEP (UniProt Q9NPF4) | -0.005 | 0.008 | 0.002 | 0.018 | 0.025 | -0.006 | 0.026 | -0.012 | -0.027 | 0.03 | -0.001 | -0.038 | -0.109 | 0.016 | 0.002
21 | NOSTRIN (UniProt Q8IVI9) | -0.015 | -0.02 | -0.022 | 0.03 | 0.01 | -0.031 | -0.008 | 0.01 | -0.018 | 0.064 | -0.083 | -0.27 (active) | 0.028 | 0.019 | 0.018
